From PubChem BioAssay
The list is not random: actives were taken first. Their share in the collection is about 0.47%.
AID inhibitor: activation induced cytidine deaminase inhibition; Q9GZX7; AID deamination FRET fluorescence, UDG-coupled, 4 h; Potency, µM (doses to about 115 µM), usual class: inhibitors; 91,000 compounds, 0.32% hits; note: nearly all actives have a fitted effect of over 25% in size
Target sequence (Q9GZX7 whole entry, looked up): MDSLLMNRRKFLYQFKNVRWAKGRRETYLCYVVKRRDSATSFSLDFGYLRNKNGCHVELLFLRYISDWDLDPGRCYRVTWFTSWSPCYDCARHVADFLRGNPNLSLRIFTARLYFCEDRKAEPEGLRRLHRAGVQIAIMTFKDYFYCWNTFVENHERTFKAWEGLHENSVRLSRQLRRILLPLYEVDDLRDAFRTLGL
UDG counter: counter-screen for AID inhibitors: uracil-DNA glycosylase inhibition. FRET deamination/UDG coupled assay, UDG read, 4 h. Potency, µM (highest dose often 115 µM), for the others: top-dose activity change, negative = inhibition, hits mostly inhibitors. 91,000 compounds, 0.14% hits. AID 1347430; note: nearly all actives have a fitted effect of over 65% in size
* hit, by the source's call; i = inactive; ? = inconclusive; [ ] = dose if it differs, or a comment. Calls come from the whole dose curve; as a rule, active = well fitted curve in the direction sought with a large enough effect; inconclusive = small, poorly fitted or top-dose-only effect, or another doubt; inactive = no such curve, though single readings can be large; an effect the other way counts as inactive or inconclusive. % is set by controls: 0 for no effect and ±100 for the full control effect; potency is the fitted concentration of half-maximal effect.

SMILES | AID inhibitor | UDG counter
O=C(N/N=C\c1cccs1)c1cnccn1 | i | -4%
Cc1ccc(NC(=O)c2c(C)nc3sc(C(=O)Nc4ccc(F)cc4)c(N)c3c2-c2ccccc2Cl)c(C)c1 | i | 11%
COc1ccc(/C(C)=N/O)c(F)c1 | i | -3%
Cc1cc(=O)n(Cc2ccc(F)cc2Cl)c2c1c(C)nn2-c1ccccc1 | i | 38%
FC(F)(F)c1cccc(CSc2nnc(SCc3cccc(C(F)(F)F)c3)s2)c1 | i | -11%
S=c1[nH]nc(-c2n[nH]c3c2CCC3)n1/N=C/c1c2ccccc2cc2ccccc12 | i | -4%
CCCCNC(=O)C1CCCN(Cc2nc(-c3ccc(Cl)cc3)oc2C)C1 (centres undefined) | i | ?
CC(C)Cc1nc2cccnc2n1C1CCN(S(=O)(=O)c2ccc3c(c2)CCCC3)CC1 | i | 79µM*
Cc1cccc(N2CCN(C(=O)CCS(=O)(=O)c3ccc4c(c3)CC(=O)N4C)CC2C)c1 (centres undefined) | i | 79µM*
CC(NC(=O)CCCn1c(=O)c2cccn2c2cccnc21)c1ccccc1 (centres undefined) | i | 4%
Cc1nc2c(-c3ccccc3)c(C)[nH]n2c(=O)c1Cc1ccc(C(C)C)cc1 | i | 79µM*
COc1cccc(-c2nc(CS(=O)CC(=O)N3CCN(c4cccc(C(F)(F)F)c4)CC3)c(C)o2)c1 (centres undefined) | 45µM* | -14%[57.5 µM]
CC1=C(c2ccc(C)cc2)S(=O)(=O)NC1=NCc1ccccc1Cl | i | ?
Cc1ccc(NC(=O)COc2ccc(-c3nn(C)c(=O)c4ccccc34)cc2)cc1 | ? | 4%
Cc1ccc(Nc2nc(C(=O)OCC(=O)c3ccccc3)cs2)cc1 | i | -6%
Cc1ccc(C)c(N2CCN(C(=O)c3cccn4c(=O)c5ccccc5nc34)CC2)c1 | i | 0%
COc1ccc(CNC(=O)c2ccc(-c3nc(CS(=O)c4ccc(C)cc4)c(C)o3)cc2)cc1 (centres undefined) | ? | 89µM*
COc1ccc(N2CCN(C(=O)Cn3ncc4c3-c3cc(C)ccc3OC4)CC2)cc1 | i | -16%
COc1ccc(-n2c(=O)c3c4c(sc3n(Cc3ccc(C(C)(C)C)cc3)c2=O)CCC4)c(OC)c1 | 35µM* | ?
CCOc1ccccc1NC(=O)CSc1nc2ccccc2nc1N1CCOCC1 | 22µM* | ?
O=C(CSc1nc(-c2ccc(F)cc2)nc2c1Cc1ccccc1O2)Nc1cccc(C(=O)O)c1 | 40µM* | 0%
COc1cc2c(=O)c(C(=O)c3ccc(C)c(C)c3)cn(Cc3ccc(F)cc3)c2cc1OC | 45µM* | -20%
FC(F)(F)c1ccc(-c2noc(-c3ccccc3Br)n2)cc1 | ? | 6%
COc1ccccc1C(=O)Nc1ccc2nc(N3CCC(C)CC3)cc(C)c2c1 | ? | -18%
Cc1cccc(N(CC(=O)N(C)Cc2ccccc2)S(=O)(=O)c2ccccc2)c1C | 35µM* | -10%
SMILES | AID inhibitor | UDG counter
O=C(CC1N=C2c3ccccc3N=C(SCc3ccccc3F)N2C1=O)NCCc1ccccc1 (centres undefined) | 35µM* | ?
COc1ccccc1CNC(=O)C(=O)NCC(c1cccnc1)N1CCN(c2ccccc2)CC1 (centres undefined) | i | 3%
Clc1cccc(CSc2nc3ncccc3o2)c1 | i | 3%
Cc1oc(-c2ccccc2)nc1CC(=O)N(C)Cc1ccco1 | i | -4%
N#C/C(=C\c1ccnc2ccccc12)c1nc2ccccc2s1 | ? | 79µM*
CCNC(=O)N(Cc1nc(-c2ccc(C)cc2)no1)C1CCCCC1 | i | -8%
NC(=O)COc1cccc(C2CC(=O)Nc3nc(N4CCCCC4)sc32)c1 (centres undefined) | 28µM* | -17%
CCCn1cc(S(=O)(=O)c2ccc(C)cc2)c(=O)c2cc(OC)c(OC)cc21 | i | -6%
CN(CCC#N)C(=O)COC(=O)c1cccnc1Nc1ccccc1F | i | 0%
COc1ccc(CNC(=O)c2cnc3sc(N4CCCC4)nn3c2=O)cc1OC | i | -9%
CCc1ccc(CSc2nc(-c3ccccc3F)nc3c2Cc2c(CO)cnc(C)c2O3)cc1 | i | -2%
O=C(CSc1ncnc2sc3c(c12)CCC3)N1CCCc2ccccc21 | i | 2%
COc1cc(C(=O)Nc2ccc(OCc3cc(=O)n4cccc(C)c4n3)cc2)cc(OC)c1OC | 22µM* | -2%
CCC(Sc1nnc2c(=O)n(-c3ccc(F)cc3)ccn12)C(=O)Nc1cc(C)ccc1C (centres undefined) | i | -6%
COC(=O)c1sc(N2C(=O)C(=O)/C(=C(/O)c3ccc(C)c(F)c3)C2c2ccccc2F)nc1C (centres undefined) | 79µM* | -5%
COc1ccc2[nH]c(C)c(C(=O)CN3CCC(Cc4ccccc4)CC3)c2c1 | i | 89µM*
O=C(CSc1nnnn1C1CC1)N1CCN(S(=O)(=O)c2ccc3c(c2)CCC3)CC1 | i | 6%
COc1ccc(-c2c(C#N)c(SCC(=O)Nc3ccccc3C)nc(C)c2C(=O)Nc2ccc(Cl)cc2)cc1 | i | ?
COc1ccc(S(N)(=O)=O)cc1NC(=O)c1[nH]c(C)c(C(C)=O)c1C | i | -3%
Clc1ccc(N=Cc2ccc3ccccc3c2)cc1Cl | i | 5%
CC(=O)N1N=C(c2c(-c3ccccc3)c3cc(Cl)ccc3n(C)c2=O)CC1c1cccs1 (centres undefined) | 45µM* | -18%
Nc1c(S(=O)(=O)O)cc(Nc2ccc(Nc3nc(Cl)nc(Nc4ccc(S(=O)(=O)O)cc4)n3)c(S(=O)(=O)O)c2)c2c1C(=O)c1ccccc1C2=O | 22µM* | -19%
CN(C)/C=C\C(=O)c1cccc([N+](=O)[O-])c1 | i | -4%
O=C(CSc1cccc2cccnc12)NNC(=O)C(c1ccccc1)c1ccccc1 | i | -12%
COc1cccc(C2CC(=O)Nc3ccsc32)c1OC (centres undefined) | i | 1%
C=CCSc1nnc(NC(=O)c2cc(=O)c3ccc(Br)cc3o2)s1 | i | 5%
CC1Cc2ccccc2N1S(=O)(=O)c1nnc(NC(=O)c2ccccc2)s1 (centres undefined) | i | 4%
Cn1nc(-c2ccc(OCC(=O)N3CCOCC3)cc2)c2ccccc2c1=O | i | 3%
